Data published in PubChem BioAssay (Tox21).
“And” between values parts separate entries of the source, which are not always exact repeats. Equal values may be shown once. The source holds several records for some structures; these can differ, active in one and inactive in another. The source made the active and inactive calls. Where a call stands in place of a potency, no number is given. Unless noted, calls come from the whole dose curve; as a rule, active = well fitted curve in the direction sought with a large enough effect in the repeat runs; inconclusive = weak or mixed curves; inactive = no such curve, though single readings can be large; an effect the other way counts as inactive or inconclusive.

Assays:
[1] = qHTS assay for identifying genotoxic compounds that show differential cytotoxicity against isogenic chicken DT40 cell lines with known DNA damage response pathways - wild type cell line (AID 743012); note: nearly all actives have a fitted effect of over 60% in size; note: potency is the fitted concentration of half-maximal effect
Outline: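 Cytotoxicity in repair-proficient parental chicken DT40 cells serves as the comparator for Rad54/Ku70- and Rev3-deficient lines. Cells were exposed to compounds for 40 h at 37 C/5% CO2, and ATP-based luminescence (CellTiter-Glo) measured viability.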

[2] = qHTS assay for identifying genotoxic compounds that show differential cytotoxicity against isogenic chicken DT40 cell lines with known DNA damage response pathways - Rev3 mutant cell line (AID 743014); note: nearly all actives have a fitted effect of over 55% in size; note: potency is the fitted concentration of half-maximal effect
[3] = qHTS assay for identifying genotoxic compounds that show differential cytotoxicity against isogenic chicken DT40 cell lines with known DNA damage response pathways - Rad54/Ku70 mutant cell line (AID 743015); note: nearly all actives have a fitted effect of over 60% in size; note: potency is the fitted concentration of half-maximal effect
[4] = qHTS assay to identify small molecule antagonists of the androgen receptor (AR) signaling pathway - cell viability counter screen (AID 743033; note: nearly all actives have a fitted effect of over 45% in size; note: potency is the fitted concentration of half-maximal effect)
[5] = biological target: Androgen receptor (Homo sapiens) (UniProt P10275); assay: qHTS assay to identify small molecule antagonists of the androgen receptor (AR) signaling pathway (AID 743035; active = well fitted inhibition curve with a large enough effect in the signal ratio in the repeat runs, not every such curve was filed as active; inconclusive = weak or mixed curves, or effect the other way; inactive = no such curve, though single readings can be large or run the other way; the % refers to the signal ratio; note: potency is the fitted concentration of half-maximal effect)
Outline: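 Steps: seed AR-UAS-bla GripTite HEK293 cells, incubate 4 h at 37C; pin in test compound, then add agonist R1881; incubate 16 h at 37C; add LiveBLAzer B/G FRET substrate, 2 h at room temperature; read fluorescence.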

[6] = biological target: Androgen receptor (Homo sapiens) (UniProt P10275); assay: qHTS assay to identify small molecule agonists of the androgen receptor (AR) signaling pathway (AID 743036; active = well fitted activation curve with a large enough effect in the signal ratio in the repeat runs, with a control signal flat, not every such curve was filed as active; inconclusive = weak or mixed curves, or effect the other way; inactive = no such curve, though single readings can be large or run the other way; the % refers to the signal ratio)
Outline: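 Quantitative HTS of the Tox21 10K library in HEK293 cells bearing a stably integrated UAS-controlled beta-lactamase reporter. Compound exposure lasted 16 h at 37C. Reporter activity was detected by FRET substrate fluorescence after 2 h at room temperature.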

[7] = qHTS assay to identify small molecule antagonists of the androgen receptor (AR) signaling pathway using the MDA cell line - cell viability counter screen (AID 743041; note: nearly all actives have a fitted effect of over 45% in size; note: potency is the fitted concentration of half-maximal effect)
Outline: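 Viability read by CellTiter-Fluor fluorescence in the same wells as the antagonist screen, added after 15.5 h of a 16 h, 37C exposure. Human breast carcinoma MDA-kb2 AR-luc cells, compounds co-dosed with agonist R1881.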

[8] = biological target: Androgen receptor (Homo sapiens) (UniProt P10275); assay: qHTS assay to identify small molecule antagonists of the androgen receptor (AR) signaling pathway using the MDA cell line (AID 743042; note: nearly all actives have a fitted effect of over 55% in size; note: potency is the fitted concentration of half-maximal effect)
Outline: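 Antagonist mode: compounds plus R1881 agonist added to MDA-kb2 AR-luc cells, incubated 16 h at 37C. Luciferase reporter luminescence quantified, with multiplexed CellTiter-Fluor readout for cell viability.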

[9] = qHTS assay to identify small molecule antagonists of the thyroid receptor (TR) signaling pathway - cell viability counter screen (AID 743064); note: nearly all actives have a fitted effect of over 50% in size; note: potency is the fitted concentration of half-maximal effect
Outline: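 Rat GH3 pituitary tumor cells stably expressing two TR response elements driving luciferase were plated, rested 4 h, then dosed with library compounds and T3 (1 nM final). After 23.5 h at 37 °C, CellTiter-Fluor was added for 30 min and fluorescence recorded.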

[10] = qHTS assay to identify small molecule antagonists of the thyroid receptor (TR) signaling pathway (AID 743065); note: nearly all actives have a fitted effect of over 55% in size; note: potency is the fitted concentration of half-maximal effect
Outline: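 Antagonism measured as loss of luciferase signal in GH3 cells stably carrying a TRE-luciferase reporter, co-treated with compound and T3 (1 nM final) for 23.5 h at 37 C. Viability was read in the same well by CellTiter-Fluor.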

[11] = test system: thyroid hormone receptor (rat, GH3 cells); assay: qHTS assay to identify small molecule agonists of the thyroid receptor (TR) signaling pathway (AID 743066; calls by dose curve; note: potency is the fitted concentration of half-maximal effect)
[12] = qHTS assay to identify small molecule antagonists of the estrogen receptor alpha (ER-alpha) signaling pathway - cell viability counter screen (AID 743074; calls by dose curve;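 note: HEK293 cells carrying ER-alpha-UAS-bla reporter stimulated with 17beta-estradiol; nearly all actives have a fitted effect of over 45% in size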; note: potency is the fitted concentration of half-maximal effect)
[13] = qHTS assay to identify small molecule antagonists of the estrogen receptor alpha (ER-alpha) signaling pathway using the BG1 cell line - cell viability counter screen (AID 743081);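 note: compound given together with 17beta-estradiol as the ER stimulus; nearly all actives have a fitted effect of over 45% in size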; note: potency is the fitted concentration of half-maximal effect
Aromatase (Homo sapiens) = Aromatase (Homo sapiens) (UniProt P11511); assay: qHTS assay to identify aromatase inhibitors (AID 743083); note: nearly all actives have a fitted effect of over 55% in size; note: potency is the fitted concentration of half-maximal effect
[14] = qHTS assay to identify small molecule antagonists of the estrogen receptor alpha (ER-alpha) signaling pathway using the BG1 cell line (AID 743080; calls by dose curve;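 note: BG1 cells stimulated with 17beta-estradiol alongside compound; nearly all actives have a fitted effect of over 25% in size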; note: potency is the fitted concentration of half-maximal effect)
Outline: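 Seeding, 24 h rest, compound transfer from DMSO, 17beta-estradiol addition, 21.5 h incubation, CellTiter-Fluor (30 min, 37 C), then ONE-Glo (30 min, room temperature): this sequence was run on BG1-Luc-4E2 reporter cells.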

[15] = qHTS assay to identify small molecule antagonists of the glucocorticoid receptor (GR) signaling pathway - cell viability counter screen (AID 720693); note: nearly all actives have a fitted effect of over 55% in size; note: potency is the fitted concentration of half-maximal effect
[16] = biological target: Androgen receptor (Homo sapiens) (UniProt P10275); assay: qHTS assay to identify small molecule agonists of the androgen receptor (AR) signaling pathway using the MDA cell line (AID 743040; note: nearly all actives have a fitted effect of over 20% in size)
Outline: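 Luciferase agonist assay: 16 h compound exposure at 37C without CO2 in MDA-kb2 AR-luc cells, whose MMTV promoter responds to both AR and GR. Luminescence measured after 30 min room-temperature incubation with ONE-Glo.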

[17] = biological target: Estrogen receptor (Homo sapiens) (UniProt P03372); assay: qHTS assay to identify small molecule agonists of the estrogen receptor alpha (ER-alpha) signaling pathway (AID 743075; calls by dose curve;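 note: HEK293 GripTite cells with ER-alpha and UAS-driven beta-lactamase reporter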; note: potency is the fitted concentration of half-maximal effect)
[18] = biological target: Estrogen receptor (Homo sapiens) (UniProt P03372); assay: qHTS assay to identify small molecule antagonists of the estrogen receptor alpha (ER-alpha) signaling pathway (AID 743069; active = well fitted curve in the direction sought with a large enough effect in the signal ratio in the repeat runs, not every such curve was filed as active; inconclusive = weak or mixed curves, or effect the other way; inactive = no such curve, though single readings can be large or run the other way; the % refers to the signal ratio)
Outline: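 Antagonist mode: compounds in DMSO were co-added with 17beta-estradiol to ER-alpha-bla HEK293 cells (2% charcoal-stripped serum) and left 18 h at 37C. Reporter inhibition was measured as FRET fluorescence after 2 h LiveBLAzer substrate at room temperature.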

[19] = biological target: Estrogen receptor (Homo sapiens) (UniProt P03372); assay: qHTS assay to identify small molecule agonists of the estrogen receptor alpha (ER-alpha) signaling pathway using the BG1 cell line (AID 743079); details: BG1Luc4E2 cells, ERE-luciferase agonist, 22 h; activation: at 70.3 µM (top of the series); note: nearly all actives have a fitted effect of over 20% in size; note: potency is the fitted concentration of half-maximal effect

Sequence of Estrogen receptor (Homo sapiens) (P03372 whole entry, looked up): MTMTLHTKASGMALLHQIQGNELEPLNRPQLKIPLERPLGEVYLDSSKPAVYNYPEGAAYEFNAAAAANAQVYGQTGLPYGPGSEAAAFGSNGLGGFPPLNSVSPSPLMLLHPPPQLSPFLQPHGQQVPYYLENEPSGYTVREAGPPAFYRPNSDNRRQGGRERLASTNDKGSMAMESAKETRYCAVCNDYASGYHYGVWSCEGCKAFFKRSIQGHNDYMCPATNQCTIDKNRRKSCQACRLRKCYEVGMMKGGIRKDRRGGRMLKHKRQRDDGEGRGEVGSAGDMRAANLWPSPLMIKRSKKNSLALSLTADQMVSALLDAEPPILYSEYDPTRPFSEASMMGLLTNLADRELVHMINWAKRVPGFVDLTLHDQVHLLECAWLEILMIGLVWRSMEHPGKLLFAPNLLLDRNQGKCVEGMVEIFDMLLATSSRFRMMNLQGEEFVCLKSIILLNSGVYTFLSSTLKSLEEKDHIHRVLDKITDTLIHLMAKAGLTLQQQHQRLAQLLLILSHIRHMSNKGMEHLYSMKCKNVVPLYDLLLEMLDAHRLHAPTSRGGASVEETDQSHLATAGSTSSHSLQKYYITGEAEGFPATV
Sequence of Aromatase (Homo sapiens) (P11511 whole entry, looked up): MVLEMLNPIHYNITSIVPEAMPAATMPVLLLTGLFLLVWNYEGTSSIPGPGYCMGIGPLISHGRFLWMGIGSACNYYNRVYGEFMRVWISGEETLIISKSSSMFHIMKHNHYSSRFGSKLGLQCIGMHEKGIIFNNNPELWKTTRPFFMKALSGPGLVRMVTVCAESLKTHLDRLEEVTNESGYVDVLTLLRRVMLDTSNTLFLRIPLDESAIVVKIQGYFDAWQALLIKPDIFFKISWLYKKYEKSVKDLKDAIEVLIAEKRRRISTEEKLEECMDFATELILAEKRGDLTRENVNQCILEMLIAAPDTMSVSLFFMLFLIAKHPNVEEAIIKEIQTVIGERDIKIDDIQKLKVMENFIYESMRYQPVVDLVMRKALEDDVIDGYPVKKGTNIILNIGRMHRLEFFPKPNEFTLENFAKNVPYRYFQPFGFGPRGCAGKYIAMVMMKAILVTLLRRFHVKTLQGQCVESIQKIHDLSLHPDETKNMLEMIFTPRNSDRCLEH
Sequence of Androgen receptor (Homo sapiens) (P10275 whole entry, looked up): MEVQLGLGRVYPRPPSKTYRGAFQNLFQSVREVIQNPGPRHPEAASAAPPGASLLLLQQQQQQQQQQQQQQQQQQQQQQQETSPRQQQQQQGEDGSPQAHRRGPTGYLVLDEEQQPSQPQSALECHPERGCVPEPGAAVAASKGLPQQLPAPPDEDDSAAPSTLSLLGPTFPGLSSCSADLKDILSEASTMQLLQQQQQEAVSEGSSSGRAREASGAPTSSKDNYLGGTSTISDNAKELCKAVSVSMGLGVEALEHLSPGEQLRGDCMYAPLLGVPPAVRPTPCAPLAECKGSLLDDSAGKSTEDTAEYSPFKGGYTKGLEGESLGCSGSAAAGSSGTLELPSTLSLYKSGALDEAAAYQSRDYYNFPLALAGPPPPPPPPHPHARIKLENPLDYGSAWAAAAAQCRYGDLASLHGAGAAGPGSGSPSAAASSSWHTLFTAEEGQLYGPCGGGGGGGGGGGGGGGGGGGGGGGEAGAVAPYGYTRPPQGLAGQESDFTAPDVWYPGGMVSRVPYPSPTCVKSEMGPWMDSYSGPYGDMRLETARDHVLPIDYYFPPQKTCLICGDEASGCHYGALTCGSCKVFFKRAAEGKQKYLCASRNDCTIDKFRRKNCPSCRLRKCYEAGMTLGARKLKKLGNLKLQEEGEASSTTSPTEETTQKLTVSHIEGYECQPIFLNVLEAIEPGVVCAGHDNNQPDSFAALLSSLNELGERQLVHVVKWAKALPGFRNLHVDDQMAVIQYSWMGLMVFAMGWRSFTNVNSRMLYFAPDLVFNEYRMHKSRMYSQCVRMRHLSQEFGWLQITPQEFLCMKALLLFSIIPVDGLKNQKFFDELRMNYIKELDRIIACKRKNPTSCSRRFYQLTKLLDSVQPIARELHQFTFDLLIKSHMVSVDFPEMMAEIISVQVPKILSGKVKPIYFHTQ

| SMILES | Potency [1] | Potency [2] | Potency [3] | Potency [4] | Potency [5] | outcome [6] | Potency [7] | Potency [8] | Potency [9] | Potency [10] | Potency [11] | Potency [12] | Potency [13] | Potency (Aromatase (Homo sapiens)) | Potency [14] | Potency [15] | outcome [16] | Potency [17] | Potency [18] | Potency [19] |
| --- | --- | --- | --- | --- | --- | --- | --- | --- | --- | --- | --- | --- | --- | --- | --- | --- | --- | --- | --- | --- |
| BrCCCBr | inactive | inactive | inactive | inactive | inactive | inactive | inactive | inactive | inactive | inactive | inactive | inactive | inactive | inactive | – | – | – | – | – | – |
| C=C(C)C(=O)[O][Sn]([CH2]CCC)([CH2]CCC)[CH2]CCC | 486 nM (active) | 686 nM (active) | 545 nM (active) | 776 nM (active) | – | – | 1930 nM (active) | – | 433 nM (active) | 306 nM (active) | 30.6 nM (active) | 1740 nM (active) | 1370 nM (active) | 3860 nM (active) | 344 nM (active) | – | – | – | – | – |
| COc1ccc2[nH]cc(CCN(C(C)C)C(C)C)c2c1 | – | – | – | inactive | – | – | inactive | – | – | – | inactive | inactive | inactive | inactive | – | inactive | – | – | – | – |
| COc1ccc2c3c1O[C@H]1[C@H](O)CC[C@H]4[C@@H](C2)N(C)CC[C@@]341 | inactive | inactive | inactive | inactive | – | – | inactive | – | inactive | – | – | inactive | inactive | inactive | – | – | – | – | – | – |
| O=[N+]([O-])C(Br)Br | – | – | – | inactive | – | inactive | inactive | inactive | inactive | inactive | inactive | inactive | inactive | – | – | inactive | inactive | – | – | – |
| Nc1ccccc1-c1ccccc1 | inactive | inactive | inactive | inactive | – | – | inactive | – | inactive | inactive | inactive | inactive | inactive | inactive | – | – | – | inactive | – | – |
| C=CCBr | inactive | inactive | inactive | inactive | – | – | inactive | – | – | inactive | inactive | inactive | inactive | inactive | inactive | – | – | inactive | inactive | inactive |
| Nc1cc(Cl)ccc1Cl | inactive | inactive | inactive | inactive | – | – | inactive | – | inactive | inactive | inactive | inactive | inactive | – | – | – | – | – | – | – |
| O=[N+]([O-])c1cc(C(F)(F)F)c(Cl)c([N+](=O)[O-])c1Nc1ncc(C(F)(F)F)cc1Cl | 96.9 nM (active) | 137 nM (active) | 137 nM (active) | 275 nM (active) | – | – | 15400 nM (active) | – | 5450 nM (active) | 2170 nM (active) | – | 49000 nM (active) | 68600 nM (active) | 2730 nM (active) | – | – | – | 49 µM [inconclusive] (active) | – | – |
| NC1CCC(CC2CCC(N)CC2)CC1 (stereo unspecified) | – | – | – | inactive | – | – | 47700 nM (active) | – | – | inactive | inactive | inactive | – | inactive | – | inactive | – | inactive | – | inactive |
| Oc1ccc([C@H]2CNCc3c2ccc(O)c3O)cc1O | – | – | – | inactive | – | – | inactive | – | – | – | inactive | – | inactive | inactive | inactive | inactive | – | inactive | inactive | inactive |
| Oc1ccc(Cl)c(Cl)c1 | inactive | inactive | inactive | inactive | – | – | inactive | – | inactive | – | inactive | inactive | inactive | inactive | – | – | – | 60.7 µM [inconclusive] (active) | – | – |
| CCNS(=O)(=O)C(F)(F)C(F)(F)C(F)(F)C(F)(F)C(F)(F)C(F)(F)C(F)(F)C(F)(F)F | – | – | – | inactive | – | inactive | inactive | inactive | inactive | inactive | inactive | inactive | inactive | inactive | – | inactive | inactive | – | – | – |
| CNC(C)(C)Cc1ccccc1 | inactive | inactive | inactive | inactive | – | – | inactive | – | inactive | inactive | inactive | inactive | inactive | inactive | inactive | – | – | – | – | – |
| [F][Sn]([c]1ccccc1)([c]1ccccc1)[c]1ccccc1 | 243 nM (active) | 433 nM (active) | 306 nM (active) | 1230 nM (active) | – | – | 3860 nM (active) | – | 770 nM (active) | 386 nM (active) | – | 1100 nM (active) | 7700 nM (active) | – | 1930 nM (active) | – | – | 2.19 µM [inconclusive] (active) | – | – |
| Oc1cc(Cl)c(Cl)c(Cl)c1Cl | – | – | – | 53700 nM (active) | – | – | – | 59700 nM (active) | 29900 nM (active) | 15000 nM (active) | inactive | – | inactive | – | – | 21400 nM (active) | – | inactive | – | – |
| O=S1OCC2C(CO1)C1(Cl)C(Cl)=C(Cl)C2(Cl)C1(Cl)Cl (stereo unspecified) | 54.5 µM (active) and 24.3 µM (active) | 30.7 µM (active) and 34.3 µM (active) | 48.6 µM (active) and 48.5 µM (active) | 49000 nM (active) | 38.9 µM (active) and 48.9 µM (active) | – | inactive | – | 61.2 µM (active) and 54.4 µM (active) | – | – | inactive | inactive | 27300 nM (active) | – | – | – | 43.7 µM [inconclusive] (active) and inactive | inactive | 1940 nM (active) |
